Screens: PubChem, National Center for Advancing Translational Sciences (NCATS)
Rows were chosen to be rich in hits. Some 7% of all compounds tested hit in one or more screens of this group.
D3 antag – D3 dopamine receptor (human) antagonism | 2.5% of 360,000 active | D3R cells, DiscoveRx beta-arrestin luminescence, antagonist mode; hits give low values | max response, negative = inhibition, %; in the data active = max response below about -50%; inconclusive = no clear call, values can overlap the other calls; also: % is scaled to controls: 0 for no effect and ±100 for the full control effect
Target sequence (P35462 whole entry, looked up): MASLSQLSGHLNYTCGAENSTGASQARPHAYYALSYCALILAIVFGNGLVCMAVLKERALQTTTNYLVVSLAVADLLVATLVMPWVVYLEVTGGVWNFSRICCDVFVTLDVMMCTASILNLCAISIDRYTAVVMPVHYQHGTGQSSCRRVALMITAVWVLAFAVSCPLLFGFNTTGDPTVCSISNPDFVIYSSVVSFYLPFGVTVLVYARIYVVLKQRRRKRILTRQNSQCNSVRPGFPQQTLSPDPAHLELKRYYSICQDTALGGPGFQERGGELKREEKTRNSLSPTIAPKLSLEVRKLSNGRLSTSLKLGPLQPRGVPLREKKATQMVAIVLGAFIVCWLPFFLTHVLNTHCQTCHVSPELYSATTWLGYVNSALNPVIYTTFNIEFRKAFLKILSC
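Cells plated overnight at 1500 cells/well, then exposed to library compounds with dopamine controls for 90 minutes at 37 degrees C. DiscoveRx reagent added for 30–60 minutes at room temperature; luminescence read, quantitative HTS format.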
Integrin act MD – integrin-mediated muscular dystrophy alleviation activation. 0.064% of 350,000 active. Potency, µM (top dose mostly 38.3 µM), for inactives: at the highest dose activation, actives largely listed as activators. alpha7betagal myoblasts, beta-gal FDG fluorescence, 48 h;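 also: potency is read from the fitted curve at half-maximal effect; 100% = response of the positive control SU9516; nearly all actives have a fitted effect of over 60% in size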
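Alpha7betagal+/- myoblasts (passage 13) were plated 16-24 hr, then exposed to compounds (1:260 dilution of DMSO stock) for 48 hours at 37C. After MPER lysis, β-galactosidase reporter activity was read as FDG fluorescence (ex 480/em 540) after 30 minutes.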
D3 ag – D3 dopamine receptor (human) agonism | P35462 | D3R DiscoveRx beta-arrestin cells, luminescence, 90 min | max activation, % | 0.58% of 410,000 active | AID 652048; in the data active = max activation above about 30%; also: 0% is about no effect
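Cells at 1500/well, incubated overnight, then treated with pinned compounds (dopamine as control) for 90 min at 37 degrees C. DiscoveRx reagent added for 30 - 60 minutes at room temperature; luminescence read.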
IL1B secr inh – inflammasome signaling inhibition, IL-1 beta readout | 4.7% of 360,000 active | activity change, % at 57.5 µM | AID 743279 | THP-1 LPS/ATP IL-1B secretion, AlphaLISA, 16 h; hits give low values; in the data active = activity change below about -50%; inconclusive = mostly about -30% to -49%; also: % is scaled to controls: 0 for no effect and ±100 for the full control effect
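THP-1 cells pretreated 1 hr with compounds (up to 57.5 uM final), then stimulated with LPS (250 ng/mL final) plus ATP (1.25 mM final); secreted IL-1B measured by AlphaLISA after 16 hr, decreased signal indicating inhibition.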
ATXN2 expr inh – ATXN2 expression inhibition; Potency, µM (top dose mostly 57 µM), without a hit: at the top dose activity change, negative = inhibition, most hits filed as inhibitors; HEK-293 ATXN2-luciferase reporter, luminescence, 24 h; 0.72% of 360,000 active; also: potency is read from the fitted curve at half-maximal effect; % is scaled to controls: 0 for no effect and ±100 for the full control effect; nearly all actives have a fitted effect of over 55% in size
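ATXN2-luciferase reporter cells (luciferase flanked by upstream and downstream ATXN2 gene portions) were treated 24 h at 37 °C with compounds at up to 57 uM. SteadyGlo luminescence gave expression; GF-AFC fluorescence gave viability.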
ATXN viability – reduces viability in counter-screen for ATXN expression inhibitors. S2 cells (HEK-293 line with an ATXN2-luciferase reporter) viability, CellTiter-Fluor protease fluorescence, 24 h. 0.49% of 400,000 active. Potency, µM (series often up to 56.7 µM), actives largely listed as cytotoxic. AID 651635; also: potency is read from the fitted curve at half-maximal effect; nearly all actives have a fitted effect of over 40% in size
The depositor's hits bear a star; i = inactive; ? = inconclusive; . = not tested or not shown; [ ] = remark or other dose. Unless noted, calls follow the shape of the dose curve; as a rule, active = well fitted curve in the direction sought with a large enough effect; inconclusive = small, poorly fitted or top-dose-only effect, or another doubt; inactive = no such curve, though single readings can be large; an effect the other way counts as inactive or inconclusive.

SMILES	D3 antag	Integrin act MD	D3 ag	IL1B secr inh	ATXN2 expr inh	ATXN viability
Cc1cccc(NC(=O)CN2CCN(C(=O)C(C)Oc3ccc(C#N)cc3)CC2)c1C (stereo not drawn)	-3	22%	2	0	2%	i
CC1CC(C)(C)N(C(=O)CSc2ccc(-c3ccc(F)cc3)nn2)c2ccccc21 (stereo not drawn)	17	-25%	14	-90*	?	i
OC(COC(c1ccccc1)c1ccccc1)CN1CCOCC1 (stereo not drawn)	-10	5%	-3	-3	.	i
O=C1N(Cc2cccc(Cl)c2)C[C@@H]2C[C@@H](c3cccn3-c3ccccn3)N3CCC[C@@]123	10	-29%	-12	?	-23%	?
COc1cccc(CN2CC(C(=O)N(C)C3CCOCC3)CCC2=O)c1 (stereo not drawn)	8	-1%	9	15	38%	i
NCCNC(=O)c1c(NC(=O)c2ccccc2)sc2c1CCCC2	18	-40%	2	-92*	13%	i
Cc1cccc(NC(=O)c2cnn(C)c2)c1C	-13	7%	3	4	6%	i
Cc1ccc2nc(SCC3CCCCO3)[nH]c2c1 (stereo not drawn)	-16	27%	-3	2	11µM*	i
C[C@H]1CN([C@@H](C)CO)C(=O)c2cc(NS(=O)(=O)c3ccc(Cl)cc3)ccc2O[C@@H]1CN(C)CC1CCCCC1	14	-12%	0	-56*	-19%	?
CCOC(=O)C1CCN(C2CCN(Cc3nc(-c4ccccc4)no3)CC2)CC1	7	-23%	4	-26	-27%	?
O=C(CCCN1C(=O)c2cccc3cccc(c23)C1=O)N1CCN(c2ccc(F)cc2)CC1	10	-392%	2	-54*	-26%	i
CN1/C(=C\C(=O)Nc2ccc(F)cc2)C(C)(C)c2ccccc21	11	18%	-7	0	-3%	i
N#Cc1c(N)nc(SC2CCCCC2=O)c(C#N)c1-c1ccco1 (stereo not drawn)	-10	-28%	0	-14	31%	i
Cc1nc(SCC(=O)NC(C)(C#N)C2CC2)c2c(-c3cccs3)csc2n1 (stereo not drawn)	7	-31%	5	-59*	-20%	?
c1ccc(COCCN2CCN(CCOCc3ccccc3)CC2)cc1	-69*	3%	5	-3	0%	i
CC1CN(CCOCCSc2ccc(Cl)cc2)CC(C)O1 (stereo not drawn)	-64*	?	-7	0	.	.
CC(Oc1cccc(Cl)c1)C(=O)NCCCCc1ccccc1 (stereo not drawn)	0	13%	-7	3	4%	i
COc1ccc(C(=O)NCCN2CCC(n3c(=O)[nH]c4ccccc43)CC2)cc1F	-91*	.	-11	.	-7%	i
O=C(CSc1cccc[n+]1[O-])Nc1ccccc1C(F)(F)F	-11	4%	-6	6	-3%	i
CC(CCN1CCN(c2ccc(F)cc2)CC1)c1ccccc1 (stereo not drawn)	-76*	-27%	-34	-13	-4%	i
O=C(Cn1nc(Cl)nc1Cl)c1ccc2c(c1)OCCO2	?	-17%	-4	?	30%	i
CCN1C(=O)[C@H]2[C@@H](c3ccc(-c4ccccc4)c(OC)c3)N[C@@](CC(C)C)(C(=O)OC)[C@H]2C1=O	-51*	1%	-31	0	-15%	i
Cc1cccc(/C=N\NC(=O)c2csnn2)c1	-91*	-39%	-14	-13	39%	i
Cc1cccc(Nc2c3c(nc4ccccc24)CCC3)c1	-27	-40%	-14	.	?	i
CN(C)CCNc1ncnc2c1cnn2-c1ccc(Cl)cc1	-64*	-48%	-4	7	?	?
O=C(CCn1c(=S)oc2ccccc21)NCCC1=CCCCC1	?	8%	-23	-9	-24%	i
